# From PubChem BioAssay
# “And” between values parts separate entries of the source, which are not always exact repeats. Equal values may be shown once. The source made the active and inactive calls.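 Rule for the calls, unless noted: active = compounds whose cell count with miR-34 switched on is under 0.7 times the count with it off; inactive = the rest.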
# Key:
# [1] = P. berghei load reduction in hepatocytes – cell-based, HepG2, luciferase luminescence, HepG2 viability, primary screen (AID 624349; in the data active = parasite load remaining mostly below about 12%, no sharp cut-off; inactive = mostly above about 10%;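 note: 100% = mean of DMSO negative control wells on the same plate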); details: P. berghei liver stage in HepG2, luciferase luminescence, concentration not given here; parasite load remaining: stronger effect = lower value; viability: measured here: HepG2 viability without parasites
# [2] = Wnt pathway potentiators raising nuclear beta-catenin – imaging, WNT3A-conditioned medium, mouse C2C12, NPC library, primary screen (AID 1117326; in the data active = nuclear beta-catenin stimulation mostly above about 4.2%, no sharp cut-off; inactive = mostly below about 10%); details: stronger effect = higher value
# [3] = stimulators of insulin release from INS-1E, primary screen, cell-based, 5 mM glucose, NPC library (AID 1117329;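 active = compound raises insulin release from rat beta cells at 5 mM glucose, no numeric limit stated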); details: rat INS-1E insulin secretion, at 10 µM, stronger effect = higher value
# [4] = growth inhibition of GSK3B-pretreated HCT116 cells – cell-based, CellTiter-Glo, 0.2 to 20 µM (AID 1117336;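 active = compounds lowering colon cancer cell viability after pretreatment blocking the GSK3B kinase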); details: HCT116 viability after GSK3B inhibitor, at 20 µM, stronger effect = higher value
# [5] = inhibition of endothelial tube formation, primary screen, imaging, VEGF stimulated, CD31 staining, tube area, NPC library (AID 1117340;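 active = compound that reduces growth-factor-driven endothelial tube area in a mixed cell culture, no cutoff stated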); details: VEGF-stimulated ADSC/ECFC co-culture, at 10 µM, stronger effect = higher value
# [6] = GLP1 release stimulators, primary, NCI-H716, NPC library (AID 1117341;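 active = compound raises GLP1 secretion from the human gut endocrine cells, with no numeric limit stated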); details: NCI-H716 cells, at 10 µM, stronger effect = higher value
# [7] = HCT116 colon cancer cell growth inhibition, primary screen, CellTiter-Glo luminescence, NPC library (AID 1117342;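 active = compounds that lower survival of HCT116 colon cancer cells in the luminescence readout, no numeric limit stated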); details: at 20 µM (top of the series)
# [8] = reduced SW480 viability measured with CellTiter-Glo, NPC library, primary (AID 1117343;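 active = compounds that lower viability of the colon cancer cells in the luminescence readout, with no numeric limit stated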); details: CellTiter-Glo luminescence; at 20 µM (top of the series)
# [9] = NPC library primary testing for decreased DLD-1 cell viability via CellTiter-Glo (AID 1117346;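 active = compounds that lower survival of DLD-1 colon cancer cells in the luminescence readout, no cutoff given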); details: DLD-1 viability, CellTiter-Glo luminescence; at 20 µM (top of the series)
# [10] = test system: Aerobactin synthetase IucA (Klebsiella pneumoniae, hypervirulent); experiment: biochemical IucA inhibition screen of LOPAC library by absorbance (AID 1346212; call rule not given here;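 note: 100% = no compound wells and 0% = no enzyme wells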); details: IucA enzyme assay, absorbance (OD) readout; stronger effect = lower value;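 tested at 8 µM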
# [11] = viability loss with induced miR-34 in A549 – imaging, A549 dox-inducible miR-34, nuclei and caspase counts, primary screen (AID 1347080); details: A549 miR-34 inducible, Hoechst nuclei count, 48 h
# [12] = MELAS cybrid and Rieske KO viability enhancers – cell-based, MELAS cybrids, Rieske KO mouse fibroblasts, CellTiter-Glo, primary screen (AID 1508586;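 active = mean z-score across replicates of 1.96 or higher in either the MELAS or the Rieske mutant cell line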;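 note: z relative to plate mean and SD of compound and empty wells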); details: low glucose
# [13] = galactose survival enhancers in mitochondrial complex I cybrids – cell-based, galactose medium, ATP luminescence, primary screen (AID 1645843;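 active = z-score of at least 1.8 in each of two replicates, scored against plate mean and spread of sample wells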;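 note: positive z means more ATP and so rescue of galactose-driven cybrid death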); details: complex I mutant cybrid cells, 72 h, stronger effect = higher value
# [14] = test system: Hepatitis C virus NS3 helicase; experiment: blockers of NS3h binding to ssDNA – biochemical, fluorescence polarization, LOPAC1280 library, primary screen (AID 687035; in the data active = inhibition above about 37%); details: Purified HCV NS3 helicase, Cy5-dT15 ssDNA binding fluorescence polarization; stronger effect = higher value; concentration not given here
# [15] = compounds altering circadian rhythm period length – cell-based, LOPAC library, luminescence reporter (AID 2774; call rule not given here;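 note: values are relative to mean of DMSO wells on each plate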); details: circadian reporter cells, at 7 µM, actives lie on both sides
# [16] = compounds altering viability of human ES cells (AID 493140; call rule not given here;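 note: cells exposed to compounds for four days before counting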); details: human embryonic stem cell survival screen; stronger effect = higher value
# [17] = EMT-state selective cytotoxicity in co-culture – imaging, PC-3E GFP, TEM4-18 mCherry, primary screen (AID 1345086;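 active = compounds killing one labelled cell type while sparing the other, by normalised counts and ratio limits, not self-fluorescent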;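 for all read-outs here: cells exposed to compound for 72 h before imaging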;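 for red/green cell ratio (normalised): normalised mesenchymal count divided by normalised epithelial count so high means epithelial killing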); details: PC-3E GFP / TEM4-18 mCherry co-culture, imaging cell counts, at 1 µM; for red/green cell ratio (normalised): actives lie on both sides
# [18] = target: NAD(+) hydrolase SARM1 (Homo sapiens) (UniProt Q6SZW1); experiment: blocking NAD cleavage by SARM1 SAM-TIR – cell lysate, NAD-Glo luminescence (AID 1508614;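 active = compound whose remaining NAD level is above about 45 nM, limit read from the data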;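 note: higher remaining NAD means stronger inhibition of SARM1 NADase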); details: SAM-TIR HEK293T lysate NADase, at 1 µM, stronger effect = higher value
# Chain of NAD(+) hydrolase SARM1 (Homo sapiens) (Q6SZW1 whole entry, looked up): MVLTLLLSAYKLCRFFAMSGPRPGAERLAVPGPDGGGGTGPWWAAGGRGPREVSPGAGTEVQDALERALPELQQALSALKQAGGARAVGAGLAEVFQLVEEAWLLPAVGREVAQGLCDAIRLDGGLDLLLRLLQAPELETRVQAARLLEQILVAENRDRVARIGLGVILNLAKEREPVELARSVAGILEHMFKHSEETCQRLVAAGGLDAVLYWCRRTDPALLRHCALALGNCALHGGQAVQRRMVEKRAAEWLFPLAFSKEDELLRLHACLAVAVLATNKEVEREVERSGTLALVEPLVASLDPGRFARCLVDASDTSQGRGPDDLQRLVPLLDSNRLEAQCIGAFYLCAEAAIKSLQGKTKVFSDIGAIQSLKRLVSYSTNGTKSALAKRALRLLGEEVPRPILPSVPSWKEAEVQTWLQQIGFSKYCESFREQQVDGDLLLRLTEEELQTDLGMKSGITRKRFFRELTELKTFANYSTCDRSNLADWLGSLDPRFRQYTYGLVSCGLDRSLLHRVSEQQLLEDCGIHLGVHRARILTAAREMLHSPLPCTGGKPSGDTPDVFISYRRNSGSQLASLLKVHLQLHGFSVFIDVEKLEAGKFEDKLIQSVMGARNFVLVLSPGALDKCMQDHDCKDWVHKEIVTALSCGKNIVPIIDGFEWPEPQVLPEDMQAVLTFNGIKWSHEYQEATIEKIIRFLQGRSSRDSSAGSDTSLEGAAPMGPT
# [19] = measured here: relative caspase fold change +Dox/-Dox
# [20] = measured here: total cells with miR-34 induction, stronger effect = lower value
# [21] = measured here: total cells without miR-34 induction
# [22] = MELAS cybrid survival, CellTiter-Glo 48 h, stronger effect = higher value
# [23] = Rieske KO mouse fibroblast survival, CellTiter-Glo 72 h
# [24] = measured here: epithelial PC-3E GFP cell survival
# [25] = measured here: mesenchymal TEM4-18 mCherry cell survival
compound,measurement,setting,value
CN1C[C@@H](NS(=O)(=O)N(C)C)C[C@@H]2c3cccc4c3c(cn4C)C[C@H]21,parasite load remaining,[1],32.6% (inactive)
same,viability,[1],102%
same,nuclear beta-catenin stimulation,[2]; at 10 µM,0.4% (inactive)
same,nuclear beta-catenin stimulation,"[2]; stimulation, at 2 µM",1.4%
same,insulin secretion stimulation,[3],3.7% (inactive)
same,viability decrease,[4],9.6% (inactive)
same,tube area decrease,[5],-8.8% (inactive)
same,GLP1 secretion stimulation,[6],4.1% (inactive)
same,inhibition of viability,[7],36.4% (inactive)
same,viability decrease (inhibition),[8],48% (inactive)
same,viability decrease (inhibition),[9],9% (inactive)
same,remaining activity,[10],113% (inactive)
same,fold change,[11]; stronger effect = lower value,0.878 (inactive)
same,fold change,[11]; [19],1.21
same,cell count,[11]; [20],9040
same,cell count,[11]; [21],10300
same,z-score,[12]; [22],0.531 (inactive)
same,z-score,[12]; [23],0.143
same,z-score,[13],0.405 (inactive)
CCCC[N+]1(C)[C@@H]2CC(OC(=O)[C@H](CO)c3ccccc3)C[C@H]1[C@@H]1O[C@@H]12 (some centres not stated),parasite load remaining,[1],35.4% (inactive)
same,viability,[1],61.5%
same,nuclear beta-catenin stimulation,[2]; at 10 µM,1.5% (inactive)
same,nuclear beta-catenin stimulation,"[2]; stimulation, at 2 µM",-0.2%
same,insulin secretion stimulation,[3],0.85% (inactive)
same,viability decrease,[4],11.7% (inactive)
same,tube area decrease,[5],-20.3% (inactive)
same,GLP1 secretion stimulation,[6],0.9% (inactive)
same,inhibition of viability,[7],3.4% (inactive)
same,viability decrease (inhibition),[8],-15.4% (inactive)
same,viability decrease (inhibition),[9],-1.4% (inactive)
same,fold change,[11]; stronger effect = lower value,0.89 (inactive)
same,fold change,[11]; [19],0.894
same,cell count,[11]; [20],9520
same,cell count,[11]; [21],10700
same,z-score,[12]; [22],-0.818 (inactive) and -0.303 (inactive)
same,z-score,[12]; [23],-0.588 and -0.226
same,z-score,[13],0.285 (inactive)
C#C[C@]1(O)C=C[C@H]2[C@@H]3CCC4=CC(=O)CC[C@@H]4[C@H]3CC[C@@]21CC,nuclear beta-catenin stimulation,[2]; at 10 µM,0.9% (inactive)
same,nuclear beta-catenin stimulation,"[2]; stimulation, at 2 µM",-1%
same,insulin secretion stimulation,[3],-0.7% (inactive)
same,viability decrease,[4],7.4% (inactive)
same,tube area decrease,[5],-2.3% (inactive)
same,GLP1 secretion stimulation,[6],3.4% (inactive)
same,inhibition of viability,[7],32.2% (inactive)
same,viability decrease (inhibition),[8],-18.5% (inactive)
same,viability decrease (inhibition),[9],-11.8% (inactive)
CC(C)NCC(O)c1ccc(N)c(C#N)c1 (configuration not stated),parasite load remaining,[1],53.9% (inactive)
same,viability,[1],161%
same,nuclear beta-catenin stimulation,[2]; at 10 µM,-0.6% (inactive)
same,nuclear beta-catenin stimulation,"[2]; stimulation, at 2 µM",-0.3%
same,insulin secretion stimulation,[3],2.6% (inactive)
same,viability decrease,[4],25.9% (inactive)
same,tube area decrease,[5],-6.6% (inactive)
same,GLP1 secretion stimulation,[6],8.5% (inactive)
same,inhibition of viability,[7],12.2% (inactive)
same,viability decrease (inhibition),[8],40% (inactive)
same,viability decrease (inhibition),[9],9.6% (inactive)
same,fold change,[11]; stronger effect = lower value,0.911 (inactive) and 0.954 (inactive) and 0.854 (inactive)
same,fold change,[11]; [19],1.24 and 1.48 and 1.65
same,cell count,[11]; [20],6050 and 9400 and 9430
same,cell count,[11]; [21],6640 and 9850 and 11000
same,z-score,[12]; [22],0.636 (inactive)
same,z-score,[12]; [23],1.18
same,z-score,[13],0.17 (inactive) and 0.505 (inactive)
COc1ccc(C(=O)c2c(C)n(CCN3CCOCC3)c3ccccc23)cc1,parasite load remaining,[1],50.5% (inactive)
same,viability,[1],159%
same,nuclear beta-catenin stimulation,[2]; at 10 µM,1.2% (inactive)
same,nuclear beta-catenin stimulation,"[2]; stimulation, at 2 µM",0.9%
same,insulin secretion stimulation,[3],-0.5% (inactive)
same,viability decrease,[4],75% (active)
same,tube area decrease,[5],8.1% (inactive)
same,GLP1 secretion stimulation,[6],1.7% (inactive)
same,inhibition of viability,[7],54% (active)
same,viability decrease (inhibition),[8],65% (active)
same,viability decrease (inhibition),[9],39.5% (inactive)
same,fold change,[11]; stronger effect = lower value,0.898 (inactive)
same,fold change,[11]; [19],1.25
same,cell count,[11]; [20],9440
same,cell count,[11]; [21],10500
same,z-score,[12]; [22],0.332 (inactive)
same,z-score,[12]; [23],0.082
same,z-score,[13],0.375 (inactive)
Cc1ncsc1CCCl,inhibition,[14],-2% (inactive)
same,nuclear beta-catenin stimulation,[2]; at 10 µM,1% (inactive)
same,nuclear beta-catenin stimulation,"[2]; stimulation, at 2 µM",2.4%
same,insulin secretion stimulation,[3],-0.8% (inactive)
same,viability decrease,[4],-208% (inactive)
same,tube area decrease,[5],-22% (inactive)
same,GLP1 secretion stimulation,[6],-0.4% (inactive)
same,inhibition of viability,[7],-3.1% (inactive)
same,viability decrease (inhibition),[8],43.8% (inactive)
same,viability decrease (inhibition),[9],72.4% (active)
same,fold change,[11]; stronger effect = lower value,0.959 (inactive) and 0.961 (inactive)
same,fold change,[11]; [19],0.758 and 0.938
same,cell count,[11]; [20],9720 and 8120
same,cell count,[11]; [21],10100 and 8450
same,z-score,[13],0.7 (inactive) and 0.075 (inactive)
CCCCC/C=C\C/C=C\C/C=C\C/C=C\CCCC(=O)NCC(=O)O,period change,[15],0.15 h (inactive)
same,survival,[16],96.8 (inactive)
same,inhibition,[14],-1% (inactive)
same,nuclear beta-catenin stimulation,[2]; at 10 µM,0.8% (inactive)
same,nuclear beta-catenin stimulation,"[2]; stimulation, at 2 µM",0.6%
same,insulin secretion stimulation,[3],2.2% (inactive)
same,viability decrease,[4],104% (active)
same,tube area decrease,[5],-12.4% (inactive)
same,GLP1 secretion stimulation,[6],5% (inactive)
same,inhibition of viability,[7],103% (active)
same,viability decrease (inhibition),[8],145% (active)
same,viability decrease (inhibition),[9],105% (active)
same,remaining activity,[10],101% (inactive)
same,fold change,[11]; stronger effect = lower value,0.935 (inactive) and 1.01 (inactive)
same,fold change,[11]; [19],1.02
same,cell count,[11]; [20],5930 and 5790
same,cell count,[11]; [21],6340 and 5700
COc1ccc(CN2CCNCC2)c(OC)c1OC,survival,[16],5.83 (inactive)
same,parasite load remaining,[1],122% (inactive) and 71.5% (inactive)
same,viability,[1],118% and 81.2%
same,nuclear beta-catenin stimulation,[2]; at 10 µM,0.8% (inactive)
same,nuclear beta-catenin stimulation,"[2]; stimulation, at 2 µM",1.1%
same,insulin secretion stimulation,[3],-0.9% (inactive)
same,viability decrease,[4],14.1% (inactive)
same,tube area decrease,[5],8.8% (inactive)
same,GLP1 secretion stimulation,[6],0% (inactive)
same,inhibition of viability,[7],19.3% (inactive)
same,viability decrease (inhibition),[8],-6.6% (inactive)
same,viability decrease (inhibition),[9],1.5% (inactive)
same,red/green cell ratio (normalised),[17],0.94 (inactive)
same,normalised cell number,[17]; [24],1.11
same,normalised cell number,[17]; [25],1.05
same,fold change,[11]; stronger effect = lower value,0.892 (inactive)
same,fold change,[11]; [19],1.29
same,cell count,[11]; [20],9020
same,cell count,[11]; [21],10100
same,z-score,[12]; [22],0.315 (inactive)
same,z-score,[12]; [23],0.274
same,remaining NAD,[18],10 nM (inactive)
FC(F)(F)c1cccc(C2=CCN(CCc3ccc4ccccc4c3)CC2)c1,nuclear beta-catenin stimulation,[2]; at 10 µM,-0.7% (inactive)
same,nuclear beta-catenin stimulation,"[2]; stimulation, at 2 µM",-1.5%
same,insulin secretion stimulation,[3],0.45% (inactive)
same,viability decrease,[4],40.2% (inactive)
same,tube area decrease,[5],-6.6% (inactive)
same,GLP1 secretion stimulation,[6],3.7% (inactive)
same,inhibition of viability,[7],42.1% (inactive)
same,viability decrease (inhibition),[8],53.5% (active)
same,viability decrease (inhibition),[9],17.3% (inactive)
same,fold change,"[11]; stronger effect = lower value, cell number ratio, induced over uninduced",0.954 (inactive)
same,fold change,[11]; [19],1.47
same,cell count,[11]; [20],8420
same,cell count,[11]; [21],8830
same,z-score,[13],-0.615 (inactive)
CC(O)CN1CCN(CC(=O)[O-])CCN(CC(=O)[O-])CCN(CC(=O)[O-])CC1.[Gd+3] (configuration not stated),nuclear beta-catenin stimulation,[2]; at 10 µM,-1.8% (inactive)
same,nuclear beta-catenin stimulation,"[2]; stimulation, at 2 µM",-0.7%
same,insulin secretion stimulation,[3],3.6% (inactive)
same,viability decrease,[4],7.8% (inactive)
same,tube area decrease,[5],9.4% (inactive)
same,GLP1 secretion stimulation,[6],-4.3% (inactive)
same,inhibition of viability,[7],0.7% (inactive)
same,viability decrease (inhibition),[8],-1.9% (inactive)
same,viability decrease (inhibition),[9],-6.4% (inactive)
same,red/green cell ratio (normalised),[17],0.9 (inactive)
same,normalised cell number,[17]; [24],1.27
same,normalised cell number,[17]; [25],1.14
same,fold change,[11]; stronger effect = lower value,0.973 (inactive)
same,fold change,[11]; [19],0.913
same,cell count,[11]; [20],8990
same,cell count,[11]; [21],9240
same,remaining NAD,[18],10 nM (inactive)
